# Measured values: PubChem BioAssay (NCI)
# The panel holds about 83,000 compounds, 20% with a hit somewhere; the sample as a whole holds those more often.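 A percent growth of 40 corresponds to 60% growth inhibition; 0 means no net growth; -100 means all cells died. Active threshold: below 10.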 A number with no mark means an inactive call. The source made the active and inactive calls.
# Tests used:
# Assay in all cases: NCI-60 one-dose screen, 48 h (100 = growth as untreated, 0 = no growth, -100 = all killed)
# Conditions in all cases: 10 µM unless noted
# NCI-H23 lung = test system: NCI-H23 lung
# NCI-H226 lung = test system: NCI-H226 lung
# NCI-H322M lung = test system: NCI-H322M lung
# HOP-62 NSCLC = test system: HOP-62 NSCLC
# NCI-H460 lung = test system: NCI-H460 lung
# HOP-92 NSCLC = test system: HOP-92 NSCLC
# NCI-H522 lung = test system: NCI-H522 lung
# A549/ATCC NSCLC = test system: A549/ATCC NSCLC
# 786-0 renal = test system: 786-0 renal
# COLO 205 colon = test system: COLO 205 colon
# DU-145 prostate = test system: DU-145 prostate
# K-562 leukemia = test system: K-562 leukemia
# MALME-3M melanoma = test system: MALME-3M melanoma
# MDA-MB-231 breast = test system: MDA-MB-231 breast
# RXF 393 renal = test system: RXF 393 renal
# SF-268 CNS = test system: SF-268 CNS
# SF-295 CNS = test system: SF-295 CNS
# UACC-257 melanoma = test system: UACC-257 melanoma
# M14 melanoma = test system: M14 melanoma
Compound,growth (NCI-H23 lung),growth (NCI-H226 lung),growth (NCI-H322M lung),growth (HOP-62 NSCLC),growth (NCI-H460 lung),growth (HOP-92 NSCLC),growth (NCI-H522 lung),growth (A549/ATCC NSCLC),growth (786-0 renal),growth (COLO 205 colon),growth (DU-145 prostate),growth (K-562 leukemia),growth (MALME-3M melanoma),growth (MDA-MB-231 breast),growth (RXF 393 renal),growth (SF-268 CNS),growth (SF-295 CNS),growth (UACC-257 melanoma),growth (M14 melanoma)
COc1cc(-c2c3sc(=O)[nH]c3nc3c2c(=O)[nH]n3C(C)C)cc2c1OCO2,108%,96.3%,99.9%,107%,101%,114%,96.8%,94.8%,106%,119%,119%,97.6%,121%,101%,94.5%,115%,83.5%,99.2%,114%
O=C(O)c1c([N+](=O)[O-])cnc2ccccc12,91.5%,91.8%,96.6%,90.6%,106%,131%,100%,102%,105%,121%,116%,112%,88.4%,107%,110%,104%,102%,97.1%,93.5%
CC/C(Cc1ccccc1)=C(/c1ccc(O)cc1)c1ccc(OCCN2CCCC2)cc1,8.75% (active),71.2%,-18% (active),-22.3% (active),-90.5% (active),-12.8% (active),-54.3% (active),-59.1% (active),-83.6% (active),-71.8% (active),-18.6% (active),-10.1% (active),-72.5% (active),-60.8% (active),-65% (active),9.94% (active),-63.1% (active),-65.8% (active),-70.5% (active)
COc1cc2c(cc1O)CCc1cc(O)cc(OC)c1-2,99.3%,87.4%,101%,105%,93.8%,103%,61.5%,87.6%,97.1%,110%,109%,99.2%,96.5%,83.1%,103%,93.8%,103%,95.3%,94.6%
Nc1ccc2c(c1)C(=O)NC2=O,91.7%,96.2%,108%,93.1%,103%,151%,99.3%,105%,110%,106%,110%,100%,90.5%,101%,115%,92.5%,101%,98.6%,99.4%
COc1cnc2c(c1)C(=O)c1c-2n(CCCN2CCN(C)CC2)c(=O)c2cc([N+](=O)[O-])ccc12,-46.4% (active),79.3%,-56.9% (active),-61.3% (active),-74.5% (active),-57.7% (active),-37.6% (active),-78.9% (active),-87.1% (active),-5.87% (active),-42.5% (active),-50.8% (active),-72.9% (active),-72.3% (active),84.2%,-60.7% (active),-80.8% (active),-37.6% (active),-85.2% (active)
CC/C=C\C[C@H](O)C/C=C1/C(=O)C=C[C@@H]1C/C=C\CCCC(N)=O,-38.3% (active),-39.7% (active),29.7%,-15.6% (active),-9.93% (active),37.6%,-19.3% (active),-23.5% (active),-24.2% (active),-27.8% (active),18.8%,-1.14% (active),-14.8% (active),20.4%,-81% (active),27.3%,-22.2% (active),-11.7% (active),1.88% (active)
COc1cnc2c(c1)C(=O)c1c-2n(CCCN2CCNCC2)c(=O)c2cc([N+](=O)[O-])ccc12,-63.6% (active),-59.4% (active),-72.2% (active),-67.2% (active),-42.3% (active),22.8%,-48.2% (active),-87.2% (active),-85.8% (active),14.4%,-85.1% (active),-50.1% (active),-71.4% (active),-77.4% (active),0.0319% (active),-66.6% (active),-14.7% (active),46.3%,-83.1% (active)
CCOc1ccc(Nc2nc(-c3c(C)nc4ncccn34)cs2)cc1,24.2%,52.1%,52.2%,17.9%,5.6% (active),18.2%,-6.3% (active),22.4%,9.74% (active),-60.8% (active),0.86% (active),4.04% (active),52.8%,-12.5% (active),-1.2% (active),28.4%,17.1%,78.8%,21.1%
COc1ccc(C2Nc3ccccc3-n3cccc32)cc1 (stereo not drawn),80.4%,96.7%,97%,104%,102%,74.2%,95.7%,104%,111%,126%,111%,105%,100%,78.7%,111%,98.7%,92.4%,98.9%,99.3%
CS(CCCCN=C=S)=NC(=O)c1c(F)c(F)c(F)c(F)c1F (stereo not drawn),80.6%,99.6%,85.6%,109%,65.5%,80.8%,20.6%,79.6%,94.3%,61.4%,41.4%,22.5%,44.8%,67.9%,41.9%,86.8%,102%,61.5%,62.8%
O=C1c2cc3c(cc2-c2c1c1cc(Cl)c(Cl)cc1c(=O)n2CCCn1ccnc1)OCO3,-19.4% (active),-3.81% (active),22.9%,-19.5% (active),6.51% (active),29.5%,1.51% (active),3.18% (active),-3.17% (active),6.24% (active),8.73% (active),16.3%,23.2%,41.4%,3.03% (active),17.7%,-17.4% (active),-17.1% (active),-11.1% (active)
